The AC50 is the concentration at which the activity in the assay is half-maximal.

Each structure is given as a SMILES string. Calls of active or inactive are those of the source. How the source made its calls: active means hit-call score of the fitted dose curve at least 0.9, where 1 is the maximum; inactive means score below 0.9.

Common to all, as to settings: mRNA level, 48 h; actives raise or lower the signal
Read-out in test [1]: ATP-citrate lyase (ACLY), ACLY (gene 47)
The test can be described thus: LTEA_HepaRG_ACLY: Life Technologies and Expression Analysis (LTEA) Assay for ATP-citrate lyase (ACLY) using HepaRG (AID 2283466). An outline of the steps:
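ACLY expression changes in human HepaRG liver cells are quantified by qRT-PCR after 48 h exposure to test chemicals (maximum 100 uM, half-log steps). Values are fitted in both directions relative to 0.5% DMSO vehicle.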

Read-out in test [2]: Alkaline Phosphatase, Placental (ALPP) gene, ALPP (gene 250)
Kind of test: LTEA_HepaRG_ALPP: Life Technologies and Expression Analysis (LTEA) Assay for Alkaline Phosphatase, Placental (ALPP) gene using HepaRG (AID 2283468).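 On AC50: differentiated human HepaRG liver cells in serum-free induction medium; ALPP transcript by TaqMan qRT-PCR normalized to ACTB GAPDH and POLR2A.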 In short, it runs like this: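 Expression of ALPP was quantified by qRT-PCR against three housekeeping genes in human HepaRG cultures treated for 48 h with an eight-point concentration series up to 100 uM. Activity in either direction was fitted relative to 0.5% DMSO.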

Read-out in test [3]: Bcl-2 (BAD) gene, BAD (gene 572)
The test can be described thus: LTEA_HepaRG_BAD: Life Technologies and Expression Analysis (LTEA) Assay for Bcl-2 (BAD) gene using HepaRG (AID 2283469). In short, it runs like this: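 Activity values reflect up- or down-regulation of BAD mRNA in human HepaRG hepatic cells treated 48 h in serum-free medium, with eight-point half-log dosing capped at 100 uM and 0.5% DMSO vehicle.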

Read-out in test [4]: Bcl-2 (BAX) gene, BAX (gene 581)
Kind of test: LTEA_HepaRG_BAX: Life Technologies and Expression Analysis (LTEA) Assay for Bcl-2 (BAX) gene using HepaRG (AID 2283470). In short, it runs like this:
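Cells were thawed, plated for 48 h, moved to serum-free induction medium and dosed for 48 h (highest concentration 100 uM, half-log steps, 0.5% DMSO). Total RNA was then analysed for BAX expression by qRT-PCR.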

Read-out in test [5]: Alpha-fetoprotein (AFP) gene, AFP (gene 174)
The test can be described thus: LTEA_HepaRG_AFP: Life Technologies and Expression Analysis (LTEA) Assay for Alpha-fetoprotein (AFP) gene using HepaRG (AID 2283472).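 On AC50: AFP transcript by TaqMan qRT-PCR normalized to ACTB GAPDH and POLR2A.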 In short, it runs like this:
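Chemicals were tested on differentiated HepaRG cells for 48 hours at eight concentrations up to 100 uM, with 0.5% DMSO as vehicle. AFP expression was then quantified by qRT-PCR and analyzed for gain or loss relative to DMSO.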

Read-out in test [6]: BCL2L11 (gene 10018)
The test can be described thus: LTEA_HepaRG_BCL2L11: Life Technologies and Expression Analysis (LTEA) Assay for Bcl-2 (BCL2L11) gene using HepaRG (AID 2283473). In short, it runs like this:
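Cells were plated, cultured 48 h, switched to serum-free induction medium, then dosed in duplicate for 48 h at eight half-log concentrations up to 100 uM. Lysates underwent RNA isolation and TaqMan qRT-PCR; gain or loss versus DMSO was fitted.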

Read-out in test [7]: Apolipoprotein A-V (APOA5) gene, APOA5 (gene 116519)
Kind of test: LTEA_HepaRG_APOA5: Life Technologies and Expression Analysis (LTEA) Assay for Apolipoprotein A-V (APOA5) gene using HepaRG (AID 2283474). In short, it runs like this:
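Human liver HepaRG cells are treated 48 h with test chemicals (100 uM top, half-log dilutions, 0.5% DMSO). APOA5 mRNA induction or loss is measured by qRT-PCR relative to vehicle.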

Read-out in test [8]: Apoptosis regulator Bcl-2 (Homo sapiens) (UniProt P10415)
The test can be described thus: LTEA_HepaRG_BCL2: Life Technologies and Expression Analysis (LTEA) Assay for Bcl-2 gene using HepaRG (AID 2283475).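 Further: BCL2 transcript by TaqMan qRT-PCR normalised to ACTB GAPDH and POLR2A.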 In short, it runs like this: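 Plated human HepaRG cells are exposed to test chemicals for 48 h across eight concentrations from 100 uM downward in half-log steps (0.5% DMSO). BCL2 expression is then measured by qRT-PCR with housekeeping normalisation and fitted bidirectionally against vehicle.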

Read-out in test [9]: Bcl-2 (BID) gene, BID (gene 637)
The test can be described thus: LTEA_HepaRG_BID: Life Technologies and Expression Analysis (LTEA) Assay for Bcl-2 (BID) gene using HepaRG (AID 2283476). An outline of the steps:
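Cells are plated, cultured 48 h, switched to serum-free induction medium, then dosed 48 h (100 uM top, half-log steps, 0.5% DMSO). RNA is isolated and BID expression read by qRT-PCR.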

Read-out in test [10]: Caspase-3 (Homo sapiens) (UniProt P42574)
Kind of test: LTEA_HepaRG_CASP3: Life Technologies and Expression Analysis (LTEA) Assay for cysteine-aspartic acid protease (CASP3) using HepaRG (AID 2283477). An outline of the steps:
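In HepaRG liver cells dosed for 48 h at up to 100 uM (eight-point, duplicate), CASP3 expression changes are scored by qRT-PCR. Activity is fitted in both directions with 0.5% DMSO as baseline.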

Read-out in test [11]: Cytochrome P450 (CYP24A1), CYP24A1 (gene 1591)
The test can be described thus: LTEA_HepaRG_CYP24A1: Life Technologies and Expression Analysis (LTEA) Assay for Cytochrome P450 (CYP24A1) using HepaRG (AID 2283478). An outline of the steps:
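Human liver HepaRG cultures receive each chemical for 48 h across an eight-point half-log series topping at 100 uM in 0.5% DMSO. Induction or suppression of CYP24A1 mRNA is scored relative to vehicle after housekeeping-gene normalization.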

Read-out in test [12]: Cytochrome P450 (CYP1A2), CYP1A2 (gene 1544)
Kind of test: LTEA_HepaRG_CYP1A2: Life Technologies and Expression Analysis (LTEA) Assay for Cytochrome P450 (CYP1A2) using HepaRG (AID 2283479).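 On AC50: TaqMan qRT-PCR transcript level normalized to ACTB GAPDH and POLR2A.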 An outline of the steps: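 Assesses CYP1A2 mRNA in human HepaRG liver cells after 48 h chemical exposure at up to 100 uM. Values come from qRT-PCR with bidirectional curve fitting relative to DMSO.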

Read-out in test [13]: cysteine-aspartic acid protease (CASP8), CASP8 (gene 841)
Kind of test: LTEA_HepaRG_CASP8: Life Technologies and Expression Analysis (LTEA) Assay for cysteine-aspartic acid protease (CASP8) using HepaRG (AID 2283480). An outline of the steps:
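Concentration-response in duplicate up to 100 uM (half-log steps, 0.5% DMSO) on differentiated HepaRG cultures for 48 h. Expression change of CASP8 mRNA is determined by TaqMan qRT-PCR with housekeeping-gene normalization.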

Read-out in test [14]: Cytochrome P450 (CYP2B6), CYP2B6 (gene 1555)
The test can be described thus: LTEA_HepaRG_CYP2B6: Life Technologies and Expression Analysis (LTEA) Assay for Cytochrome P450 (CYP2B6) using HepaRG (AID 2283481). In short, it runs like this: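 Using 48 h treatment of HepaRG cells in serum-free induction medium, concentrations spanned half-log steps from 100 uM in 0.5% DMSO vehicle. CYP2B6 mRNA induction or loss is scored by qRT-PCR against DMSO.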

Read-out in test [15]: Cytochrome P450 2C19 (Homo sapiens) (UniProt P33261)
Kind of test: LTEA_HepaRG_CYP2C19: Life Technologies and Expression Analysis (LTEA) Assay for CYP2C19 using HepaRG (AID 2283482). In short, it runs like this:
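Human HepaRG liver cells received test chemicals for 48 h (highest 100 uM, half-log dilutions in 0.5% DMSO). CYP2C19 mRNA induction or loss is read by multiplexed qRT-PCR and fitted in both directions versus vehicle.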

Read-out in test [16]: CYP2C8 (gene 1558)
Kind of test: LTEA_HepaRG_CYP2C8: Life Technologies and Expression Analysis (LTEA) Assay for CYP2C8 using HepaRG (AID 2283483). An outline of the steps:
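This is a transcriptional endpoint in HepaRG cultures: 48 h exposure, highest concentration 100 uM. CYP2C8 mRNA is quantified by TaqMan qRT-PCR.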

Read-out in test [17]: CYP2C9 (gene 1559)
The test can be described thus: LTEA_HepaRG_CYP2C9: Life Technologies and Expression Analysis (LTEA) Assay for CYP2C9 using HepaRG (AID 2283484). In short, it runs like this: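 Eight-point concentration-response (highest 100 uM, half-log dilutions) in HepaRG cells for 48 h; CYP2C9 expression by qRT-PCR normalized to ACTB, GAPDH, POLR2A. Bidirectional fit, DMSO baseline.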

Read-out in test [18]: CYP2E1 (gene 1571)
Kind of test: LTEA_HepaRG_CYP2E1: Life Technologies and Expression Analysis (LTEA) Assay for CYP2E1 using HepaRG (AID 2283485). An outline of the steps: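 Readout is qRT-PCR of CYP2E1 mRNA, normalized to three housekeeping genes and fitted bidirectionally against 0.5% DMSO. HepaRG cells were dosed 48 h at eight concentrations, highest 100 uM with half-log dilutions.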

Read-out in test [19]: adenosine kinase (ADK) gene, ADK (gene 132)
Kind of test: LTEA_HepaRG_ADK: Life Technologies and Expression Analysis (LTEA) Assay for adenosine kinase (ADK) gene using HepaRG (AID 2283471). In short, it runs like this:
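ADK expression quantified by qRT-PCR, normalised to three housekeeping genes, after 48 h exposure of HepaRG cells to eight concentrations (top 100 uM, half-log steps, duplicate, 0.5% DMSO). Up- or down-regulation fitted relative to vehicle.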

Sequence of Cytochrome P450 2C19 (Homo sapiens) (P33261 whole entry, looked up): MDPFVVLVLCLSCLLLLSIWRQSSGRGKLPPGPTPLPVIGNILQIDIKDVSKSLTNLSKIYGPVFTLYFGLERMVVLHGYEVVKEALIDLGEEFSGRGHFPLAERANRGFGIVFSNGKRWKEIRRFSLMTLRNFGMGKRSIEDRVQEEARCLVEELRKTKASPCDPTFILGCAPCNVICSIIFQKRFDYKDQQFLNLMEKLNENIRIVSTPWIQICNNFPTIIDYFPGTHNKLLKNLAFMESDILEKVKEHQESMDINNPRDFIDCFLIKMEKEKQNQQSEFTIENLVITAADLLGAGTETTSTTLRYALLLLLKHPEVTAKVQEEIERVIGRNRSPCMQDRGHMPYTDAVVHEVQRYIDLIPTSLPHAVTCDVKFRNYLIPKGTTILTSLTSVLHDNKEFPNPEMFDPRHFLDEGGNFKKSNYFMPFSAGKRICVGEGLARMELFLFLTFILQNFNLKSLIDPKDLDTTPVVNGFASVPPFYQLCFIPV
Sequence of Apoptosis regulator Bcl-2 (Homo sapiens) (P10415 whole entry, looked up): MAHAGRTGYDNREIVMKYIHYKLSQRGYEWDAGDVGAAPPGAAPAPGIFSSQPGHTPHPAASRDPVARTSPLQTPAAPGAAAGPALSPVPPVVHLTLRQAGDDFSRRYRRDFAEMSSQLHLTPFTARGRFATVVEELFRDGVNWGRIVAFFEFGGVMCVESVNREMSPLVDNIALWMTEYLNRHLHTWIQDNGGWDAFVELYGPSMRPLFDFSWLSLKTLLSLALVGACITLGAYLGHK
Sequence of Caspase-3 (Homo sapiens) (P42574 whole entry, looked up): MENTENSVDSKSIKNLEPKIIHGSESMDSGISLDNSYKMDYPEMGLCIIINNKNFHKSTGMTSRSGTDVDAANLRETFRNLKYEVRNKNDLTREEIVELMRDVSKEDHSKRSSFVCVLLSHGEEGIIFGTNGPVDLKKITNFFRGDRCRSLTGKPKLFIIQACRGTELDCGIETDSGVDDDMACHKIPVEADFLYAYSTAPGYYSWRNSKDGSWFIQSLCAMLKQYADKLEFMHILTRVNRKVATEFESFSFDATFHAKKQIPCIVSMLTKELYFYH

As to `CCc1cccc(CC)c1N`, the result in test [1], in test [2], in [3], in test [4], in test [5] and in test [6] was inactive. For the same compound, the call in test [7], in [8], in test [9], in test [10], in test [11] and in test [13] was inactive. The compound was classed as inactive in test [15], in test [16], in [17] and in test [18]. In addition, the AC50 in [12] was 50 µM (active); in test [14], 6.35 µM (active).
For the compound `OCCOCCOCCO`, the result in [1], in test [2], in test [3], in test [4], in test [5] and in test [6] was inactive. Moreover, the compound was called inactive in test [7], in [8], in [9], in [10], in test [11] and in [12]. Besides, the compound was classed as inactive in test [13], in [15], in test [16] and in test [17].
For the compound `CCCc1ccccc1`, the outcome in [1], in test [2], in test [3], in test [4], in test [5] and in test [6] was inactive. Besides, the compound was classed as inactive in test [7], in [8], in [9], in [10], in test [11] and in [12]. For the same compound, the call in [13], in test [15], in test [16] and in test [17] was inactive.
Consider `NC(=O)NN=Cc1ccc([N+](=O)[O-])o1`, for which the compound was classed as inactive in test [1], in [4], in test [19], in test [5], in test [6] and in test [7]. The outcome in test [8], in test [10], in test [13], in test [15], in test [16] and in [17] was inactive. Moreover, the AC50 was 0.468 µM (active) in test [2]; 381 nM (active) in test [3]; 267 nM (active) in test [9]; 456 nM (active) in test [11]; 0.377 µM (active) in [12]; 19 µM (active) in test [18].
For `OCC(CO)(CO)CO`, the compound was called inactive in test [1], in [2], in test [3], in [4], in test [19] and in test [5]. Moreover, the result in test [6], in [7], in test [8], in test [9], in [10] and in test [11] was inactive. The compound was classed as inactive in test [12], in test [13], in test [15], in [16] and in test [17].
Regarding `O=C(NO)C1(NS(=O)(=O)c2ccc(Oc3ccc(F)cc3)cc2)CCOCC1`, the AC50 is 60.9 µM (active) in test [2]; 70.2 µM (active) in test [5]; 50 µM (active) in test [10]; 12.8 µM (active) in test [15]; 90.7 µM (active) in [16]. For the same compound, the compound was called inactive in [3], in test [4], in test [6], in test [7], in test [8] and in test [9]. The call in [11], in [12], in test [13] and in test [17] was inactive.

Source of the values: PubChem BioAssay (EPA / NIEHS).
